Assay results published in PubChem BioAssay AID1159580 (chemical genetic matrix, 2015).
Where “and” joins values, the source holds several entries; their conditions need not be identical. Equal values may be shown once. In all, about 5,500 compounds went through this assay and about 2,000 (36%) were called active. About 18% were inconclusive and are not listed. Some of the results follow. A number with no mark means an inactive call. Rule as the data show it: active = normalized growth mostly below about 0.91 (no sharp cut-off); inconclusive = no clear call, values can overlap the other calls; inactive = mostly above about 0.92.

Experiment: chemical genetic growth profiling, strain panel (AID 1159580);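 also: tested at 20 µM; growth read once vehicle control cultures reached saturation at 30 °C; 1 = growth at the plate median or of vehicle wells; lower values mean less growth of the strain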
Conditions: S. cerevisiae deletion strains, growth OD

## O=C1c2ccccc2C(=O)c2ccccc21
Locus YAL013W, strain DEP1, active compounds read low
  normalized growth: 1
Locus YAL021C, strain ccr4, active compounds read low
  normalized growth: 0.97
Locus YAL026C, strain drs2, active compounds read low
  normalized growth: 0.969
Locus YAL030W, strain snc1, active compounds read low
  normalized growth: 0.995
Locus YBL061C, strain skt5, active compounds read low
  normalized growth: 0.986
Locus YBR009C, strain hhf1, active compounds read low
  normalized growth: 0.96
Locus YBR021W, strain FUR4, active compounds read low
  normalized growth: 1.15
Locus YBR023C, strain chs3, active compounds read low
  normalized growth: 0.982
Locus YBR171W, strain sec66, active compounds read low
  normalized growth: 0.978
Locus YBR229C, strain ROT2, active compounds read low
  normalized growth: 0.999
Locus YBR231C, strain swc5, active compounds read low
  normalized growth: 0.963
Locus YBR279W, strain paf1, active compounds read low
  normalized growth: 0.975
Locus YCL011C, strain gbp2, active compounds read low
  normalized growth: 0.989
Locus YCL016C, strain dcc1, active compounds read low
  normalized growth: 0.957
Locus YCL029C, strain bik1, active compounds read low
  normalized growth: 0.994
Locus YCL069W, strain vba3, active compounds read low
  normalized growth: 0.998
Locus YCR088W, strain abp1, active compounds read low
  normalized growth: 1.01
Locus YDL005C, strain med2, active compounds read low
  normalized growth: 0.999
Locus YDL035C, strain GPR1, active compounds read low
  normalized growth: 0.949
Locus YDL040C, strain nat1, active compounds read low
  normalized growth: 0.988
Locus YDL074C, strain BRE1, active compounds read low
  normalized growth: 0.91
Locus YDL101C, strain DUN1, active compounds read low
  normalized growth: 0.985
Locus YDL134C, strain PPH21, active compounds read low
  normalized growth: 0.995
Locus YDL185W, strain tfp1, active compounds read low
  normalized growth: 0.981
Locus YDL192W, strain arf1, active compounds read low
  normalized growth: 0.99
Locus YDR001C, strain nth1, active compounds read low
  normalized growth: 0.993
Locus YDR069C, strain doa4, active compounds read low
  normalized growth: 0.984
Locus YDR101C, strain arx1, active compounds read low
  normalized growth: 0.989
Locus YDR137W, strain rgp1, active compounds read low
  normalized growth: 0.947
Locus YDR150W, strain NUM1, active compounds read low
  normalized growth: 0.969
Locus YDR159W, strain sac3, active compounds read low
  normalized growth: 1.01
Locus YDR162C, strain NBP2, active compounds read low
  normalized growth: 0.921
Locus YDR195W, strain ref2
  normalized growth: 1.24 [resistant] (active)
Locus YDR297W, strain sur2, active compounds read low
  normalized growth: 0.993
Locus YDR318W, strain mcm21, active compounds read low
  normalized growth: 0.975
Locus YDR334W, strain swr1, active compounds read low
  normalized growth: 0.974
Locus YDR335W, strain msn5, active compounds read low
  normalized growth: 0.966
Locus YDR388W, active compounds read low
  normalized growth: 1
Locus YDR392W, strain spt3, active compounds read low
  normalized growth: 0.842
Locus YDR502C, strain sam2, active compounds read low
  normalized growth: 0.991
Locus YEL003W, strain gim4, active compounds read low
  normalized growth: 0.981
Locus YEL037C, strain rad23, active compounds read low
  normalized growth: 0.982
Locus YEL061C, strain CIN8 (second series), active compounds read low
  normalized growth: 0.991
Locus YEL061C, strain CIN8, active compounds read low
  normalized growth: 1.01
Locus YER015W, strain faa2, active compounds read low
  normalized growth: 0.957
Locus YER016W, strain bim1, active compounds read low
  normalized growth: 0.992
Locus YER110C, active compounds read low
  normalized growth: 0.986
Locus YER111C, strain swi4, active compounds read low
  normalized growth: 1
Locus YER155C, strain BEM2 (second series), active compounds read low
  normalized growth: 0.968
Locus YER155C, strain BEM2, active compounds read low
  normalized growth: 1.02
Locus YER167W, strain BCK2, active compounds read low
  normalized growth: 0.976
Locus YFR010W, strain ubp6, active compounds read low
  normalized growth: 0.982
Locus YGL078C, strain dbp3, active compounds read low
  normalized growth: 0.978
Locus YGL086W, strain mad1, active compounds read low
  normalized growth: 0.967
Locus YGL167C, strain pmr1, active compounds read low
  normalized growth: 0.963
Locus YGL173C, strain kem1, active compounds read low
  normalized growth: 0.997
Locus YGL227W, strain vid30, active compounds read low
  normalized growth: 1
Locus YGL240W, strain doc1, active compounds read low
  normalized growth: 1
Locus YGL248W, strain PDE1, active compounds read low
  normalized growth: 1.01
Locus YGL253W, strain hxk2, active compounds read low
  normalized growth: 0.968
Locus YGR078C, strain PAC10, active compounds read low
  normalized growth: 0.963
Locus YGR135W, strain pre9, active compounds read low
  normalized growth: 0.994
Locus YGR229C, strain SMI1, active compounds read low
  normalized growth: 0.854
Locus YGR252W, strain gcn5, active compounds read low
  normalized growth: 1.01
Locus YHR013C, strain ard1, active compounds read low
  normalized growth: 0.974
Locus YHR027C, strain rpn1, active compounds read low
  normalized growth: 0.965
Locus YHR030C, strain SLT2, active compounds read low
  normalized growth: 1.01 and 1.02
Locus YHR079C, strain IRE1 (second series), active compounds read low
  normalized growth: 0.994
Locus YHR079C, strain IRE1, active compounds read low
  normalized growth: 1.04
Locus YHR094C, strain hxt1, active compounds read low
  normalized growth: 0.98
Locus YHR129C, strain ARP1, active compounds read low
  normalized growth: 1
Locus YHR142W, strain chs7, active compounds read low
  normalized growth: 0.93
Locus YHR200W, strain rpn10, active compounds read low
  normalized growth: 0.988
Locus YIL066C, strain RNR3, active compounds read low
  normalized growth: 0.95
Locus YIL073C, strain SPO22, active compounds read low
  normalized growth: 0.832
Locus YIL125W, strain kgd1, active compounds read low
  normalized growth: 0.989
Locus YIR030C, strain dcg1, active compounds read low
  normalized growth: 0.998
Locus YJL092W, strain hpr5, active compounds read low
  normalized growth: 0.992
Locus YJL095W, strain BCK1 (second series), active compounds read low
  normalized growth: 1
Locus YJL095W, strain BCK1, active compounds read low
  normalized growth: 0.994 and 1.03
Locus YJL115W, strain asf1, active compounds read low
  normalized growth: 0.998
Locus YJL129C, strain trk1, active compounds read low
  normalized growth: 1.07
Locus YJL134W, strain LCB3, active compounds read low
  normalized growth: 0.988
Locus YJL154C, strain vps35, active compounds read low
  normalized growth: 1
Locus YJL164C, strain tpk1, active compounds read low
  normalized growth: 0.975
Locus YJL166W, strain qcr8, active compounds read low
  normalized growth: 1
Locus YJL168C, strain set2, active compounds read low
  normalized growth: 1
Locus YJL187C, strain SWE1 (second series), active compounds read low
  normalized growth: 0.982
Locus YJL187C, strain SWE1, active compounds read low
  normalized growth: 0.989
Locus YJR043C, strain POL32, active compounds read low
  normalized growth: 0.958
Locus YJR066W, strain TOR1, active compounds read low
  normalized growth: 0.982
